Measured values as given in ChEMBL document CHEMBL1157539, “Thousands of chemical starting points for antimalarial lead identification” (Nature, 2010).

How the values were obtained:
Type in all cases: functional
Plasmodium falciparum [1] = assay: GSK_TCMDC: Inhibition of Plasmodium falciparum 3D7 in whole red blood cells, using parasite LDH activity as an index of growth. Test compounds present at 2uM
Plasmodium falciparum [2] = assay: GSK_TCMDC: Inhibition of Plasmodium falciparum Dd2 in whole red blood cells, using parasite LDH activity as an index of growth. Test compounds present at 2uM
HepG2 = assay: GSK_TCMDC: Percent inhibition of human HepG2 cell line. Test compounds present at 10uM.

SMILES: O=C(O)C(F)(F)F.O=C1CCCN1CCCNCc1cccc(-c2ccc(-c3nc4cc(C(F)(F)F)ccc4[nH]3)cc2)c1
- Inhibition (Plasmodium falciparum [1]): 100%
- Inhibition (Plasmodium falciparum [2]): 96%
- Inhibition (HepG2): 15%

SMILES: CC(CN1CCN(C)CC1)C(=O)Nc1ccc(-c2ccc(-c3nc4ccccc4[nH]3)cc2)cc1 (stereo not given)
- Inhibition (Plasmodium falciparum [1]): 92%
- Inhibition (Plasmodium falciparum [2]): 87%
- Inhibition (HepG2): 13%

SMILES: Cl.O=[N+]([O-])c1cccc(-c2nc3cc(C4=NC5CCCCC5N4)ccc3[nH]2)c1 (stereo not given)
- Inhibition (Plasmodium falciparum [1]): 100%
- Inhibition (Plasmodium falciparum [2]): 81%
- Inhibition (HepG2): 4%

SMILES: COc1ccc2ncc(F)c(CCN3CCC[C@H](CNCc4ccc5c(n4)NC(=O)CS5)C3)c2n1.Cl
- Inhibition (Plasmodium falciparum [1]): 96%
- Inhibition (Plasmodium falciparum [2]): 34%
- Inhibition (HepG2): 16%

SMILES: Br.CCc1c(CCNCCCCCCNCCc2ccc([N+](=O)[O-])cc2)ccc(O)c1O
- Inhibition (Plasmodium falciparum [1]): 94%
- Inhibition (Plasmodium falciparum [2]): 23%
- Inhibition (HepG2): 5%

SMILES: O=C(NC1CCN(Cc2ccccc2)CC1)c1cc(C(=O)NC2CCN(Cc3ccccc3)CC2)cc(C(=O)NC2CCN(Cc3ccccc3)CC2)c1
- Inhibition (Plasmodium falciparum [1]): 100%
- Inhibition (Plasmodium falciparum [2]): 100%
- Inhibition (HepG2): 13%

SMILES: Oc1cc2c(cc1CN1CCN(Cc3cccs3)CC1)CCC2
- Inhibition (Plasmodium falciparum [1]): 99%
- Inhibition (Plasmodium falciparum [2]): 91%
- Inhibition (HepG2): 10%

SMILES: Cc1cccc(OC(C)C(=O)Nc2cc(C(F)(F)F)ccc2N2CCOCC2)c1 (stereo not given)
- Inhibition (Plasmodium falciparum [1]): 100%
- Inhibition (Plasmodium falciparum [2]): 98%
- Inhibition (HepG2): 2%

SMILES: CCOc1ccc(Nc2nc(N)c3ccccc3n2)cc1.Cl
- Inhibition (Plasmodium falciparum [1]): 90%
- Inhibition (Plasmodium falciparum [2]): 6%
- Inhibition (HepG2): 28%

SMILES: N=C(N)Nc1nc(-c2cccc(NC(=O)NCCc3c[nH]c4ccc(OCc5ccccc5)cc34)c2)cs1
- Inhibition (Plasmodium falciparum [1]): 100%
- Inhibition (Plasmodium falciparum [2]): 30%
- Inhibition (HepG2): 0%

SMILES: COc1ccc2nccc([C@@H](O)CN3CCC(NC(=O)C(c4cc5ccccc5o4)N4CCC(Cc5ccccc5)CC4)CC3)c2c1 (stereo not given in full)
- Inhibition (Plasmodium falciparum [1]): 100%
- Inhibition (Plasmodium falciparum [2]): 82%
- Inhibition (HepG2): 11%

SMILES: CO/C(=C\C=C\c1cc2cc(Cl)c(Cl)cc2[nH]1)C(=O)NCCCNC12CC3CC(CC(C3)C1)C2
- Inhibition (Plasmodium falciparum [1]): 99%
- Inhibition (Plasmodium falciparum [2]): 76%
- Inhibition (HepG2): 29%

SMILES: CCNc1cc(C(=O)N[C@@H](Cc2ccccc2)[C@H](O)CNCc2ccc3c(c2)OCCO3)cc(N2CCCCS2(=O)=O)c1.O=CO
- Inhibition (Plasmodium falciparum [1]): 95%
- Inhibition (Plasmodium falciparum [2]): 45%
- Inhibition (HepG2): 0%

SMILES: CCCN(C(=O)c1ccccc1C)c1nnc(-c2ccccc2C)s1
- Inhibition (Plasmodium falciparum [1]): 90%
- Inhibition (Plasmodium falciparum [2]): 65%
- Inhibition (HepG2): 16%

SMILES: CCNc1cc(C(=O)N[C@@H](Cc2cccc(Cl)c2)[C@H](O)CNC(C)CCCC(C)C)cc(N2CCCCS2(=O)=O)c1.Cl (stereo not given in full)
- Inhibition (Plasmodium falciparum [1]): 98%
- Inhibition (Plasmodium falciparum [2]): 78%
- Inhibition (HepG2): 7%

SMILES: COc1ccccc1N=C1SC(=Cc2cn(CC(=O)N3CCCc4ccccc43)c3ccccc23)C(=O)N1C1CCCCC1
- Inhibition (Plasmodium falciparum [1]): 100%
- Inhibition (Plasmodium falciparum [2]): 99%
- Inhibition (HepG2): 10%

SMILES: Cc1ccc(-n2c(=O)c3cccnc3n2CC(=O)Nc2cccc(C)c2C)cc1
- Inhibition (Plasmodium falciparum [1]): 96%
- Inhibition (Plasmodium falciparum [2]): 20%
- Inhibition (HepG2): 9%

SMILES: COc1ccc(Nc2nc(C)cc(NC3CCCC3)n2)cc1
- Inhibition (Plasmodium falciparum [1]): 98%
- Inhibition (Plasmodium falciparum [2]): 59%
- Inhibition (HepG2): 34%

SMILES: CCOC(=O)c1ccc(NC(=O)N(Cc2ccc(-c3ccc(CN4CCNCC4)cc3)cc2)C2CCN(Cc3ccccc3)CC2)cc1.O=C(O)C(F)(F)F
- Inhibition (Plasmodium falciparum [1]): 100%
- Inhibition (Plasmodium falciparum [2]): 93%
- Inhibition (HepG2): 14%

SMILES: Cn1nc(-c2cccc(CN[C@@H]3CCc4ccc(O)cc43)c2)c2cnc(NC3CCCC3)nc21
- Inhibition (Plasmodium falciparum [1]): 100%
- Inhibition (Plasmodium falciparum [2]): 76%
- Inhibition (HepG2): 6%

SMILES: CCc1cn2c3c(cc(C(=O)N[C@@H](Cc4ccccc4)[C@H](O)CNCc4ccccc4C)cc13)N(C)S(=O)(=O)CC2.O=CO
- Inhibition (Plasmodium falciparum [1]): 98%
- Inhibition (Plasmodium falciparum [2]): 98%
- Inhibition (HepG2): 3%

SMILES: CN1CCC(Oc2ccc(NC(=O)c3ccc4c(=O)n(Cc5ccccc5)cnc4c3)cc2Cl)CC1
- Inhibition (Plasmodium falciparum [1]): 95%
- Inhibition (Plasmodium falciparum [2]): 20%
- Inhibition (HepG2): 23%

SMILES: CCCCOC(=O)C1=C(C)NC2=C(C(=O)CCC2)C1c1ccc(OC)c(Br)c1 (stereo not given)
- Inhibition (Plasmodium falciparum [1]): 93%
- Inhibition (Plasmodium falciparum [2]): 87%
- Inhibition (HepG2): 5%

SMILES: O=C(CCc1ccccc1)NC(c1ccc(Cl)cc1)c1ccc2cccnc2c1O (stereo not given)
- Inhibition (Plasmodium falciparum [1]): 95%
- Inhibition (Plasmodium falciparum [2]): 49%
- Inhibition (HepG2): 59%

SMILES: COc1cccc(C2CCN(CCN3CCC(NC(=O)c4ccc(-c5ccc(Cl)cc5)cc4)CC3)CC2)c1
- Inhibition (Plasmodium falciparum [1]): 93%
- Inhibition (Plasmodium falciparum [2]): 42%
- Inhibition (HepG2): 31%

SMILES: Fc1ccc2[nH]c(-c3cccc(-c4ccc(CNCCN5CCNCC5)cc4)c3)nc2c1.O=C(O)C(F)(F)F
- Inhibition (Plasmodium falciparum [1]): 90%
- Inhibition (Plasmodium falciparum [2]): 0%
- Inhibition (HepG2): 9%

SMILES: C[C@H](Cc1ccc(OCCCOc2ccc(C[C@@H](C)NC[C@H](O)c3cccc(Cl)c3)cc2)cc1)NC[C@H](O)c1cccc(Cl)c1.Cl
- Inhibition (Plasmodium falciparum [1]): 99%
- Inhibition (Plasmodium falciparum [2]): 92%
- Inhibition (HepG2): 99%

SMILES: COc1ccc(Nc2ncc(OC)c(Nc3ccccc3C(N)=O)n2)cc1N1CCN(C)CC1.O=CO
- Inhibition (Plasmodium falciparum [1]): 100%
- Inhibition (Plasmodium falciparum [2]): 96%
- Inhibition (HepG2): 63%

SMILES: Cc1c(C)n(C2CCCCC2)c2ncnc(OC3CCN(CC(=O)N4CCCC4)CC3)c12
- Inhibition (Plasmodium falciparum [1]): 95%
- Inhibition (Plasmodium falciparum [2]): 59%
- Inhibition (HepG2): 31%

SMILES: COc1ccc(CCNc2nc(NCCc3cnc[nH]3)nc(NCc3cccc4ccccc34)n2)cc1OC
- Inhibition (Plasmodium falciparum [1]): 98%
- Inhibition (Plasmodium falciparum [2]): 16%
- Inhibition (HepG2): 2%
